Measurements as given in the supplement of paper PMC3334620.
Over roughly 33,000 sequences, “E-score (-0.5 to 0.5)” has its median near -0.016; the highest 2% begin near 0.3. Many of the other results were omitted from the sample, so the highest values are more common in it than they were.

What follows are sequences tested against T1, Yer184c (UniProt P39961) (assay: PBM E-score (8-mer binding enrichment) (E-score (-0.5 to 0.5)); higher = stronger / more preferred TF binding). Details: protein concentration: 100 nM; construct: GST-full length.
T1 sequence: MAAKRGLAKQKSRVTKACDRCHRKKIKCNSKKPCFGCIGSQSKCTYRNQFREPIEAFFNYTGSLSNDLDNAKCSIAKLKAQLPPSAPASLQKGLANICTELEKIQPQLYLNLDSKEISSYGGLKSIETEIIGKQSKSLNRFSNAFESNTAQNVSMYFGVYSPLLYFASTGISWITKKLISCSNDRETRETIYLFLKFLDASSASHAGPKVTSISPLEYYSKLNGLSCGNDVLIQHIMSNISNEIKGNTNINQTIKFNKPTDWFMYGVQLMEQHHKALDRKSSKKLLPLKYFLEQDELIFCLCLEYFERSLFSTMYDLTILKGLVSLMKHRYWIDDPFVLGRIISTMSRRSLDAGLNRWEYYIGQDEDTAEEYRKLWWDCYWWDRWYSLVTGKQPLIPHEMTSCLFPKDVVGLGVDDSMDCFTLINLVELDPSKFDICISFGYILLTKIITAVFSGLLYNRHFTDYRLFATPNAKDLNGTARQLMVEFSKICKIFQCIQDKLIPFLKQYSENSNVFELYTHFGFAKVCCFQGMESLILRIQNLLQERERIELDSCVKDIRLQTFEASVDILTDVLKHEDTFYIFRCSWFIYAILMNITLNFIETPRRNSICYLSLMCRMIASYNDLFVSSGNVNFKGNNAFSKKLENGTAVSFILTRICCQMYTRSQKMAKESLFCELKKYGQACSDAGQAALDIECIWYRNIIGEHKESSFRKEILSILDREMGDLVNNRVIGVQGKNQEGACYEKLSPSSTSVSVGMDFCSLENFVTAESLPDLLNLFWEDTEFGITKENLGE
Procedure: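 Universal 'all 10-mer' protein binding microarrays (Agilent AMADID 015681) probed with GST-tagged S. cerevisiae TFs (full-length or DBD) made by in vitro transcription/translation (PURExpress), about 100-200 nM. Bound TF was detected with fluorescent anti-GST. Each ungapped 8-mer (which stands for itself and its reverse complement) is scored by the PBM enrichment score (E-score), a modified Wilcoxon-Mann-Whitney statistic from -0.5 to +0.5, computed with the Universal PBM Analysis Suite. Scale: above 0.35 generally sequence-specific binding.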

Row | Sequence | PBM E-score
1 | CCTCCTTA | -0.179
2 | GATTCGTA | 0.125
3 | AAGCCGAA | 0.389
4 | AGCTCCGG | 0.313
5 | CTTTAAAC | -0.052
6 | CCCGGCAC | 0.0863
7 | AGAACAAG | 0.143
8 | AAGGCCGC | 0.051
9 | CGAATGCA | 0.0594
10 | ACTCGATA | 0.0187
11 | CATCCGGC | 0.358
12 | GAACAGCA | 0.123
13 | CCGGCTGC | 0.331
14 | CCAGCTTC | -0.0253
15 | AGGATCAA | 0.14
16 | ACATCTCG | 0.00537
17 | CGGGCCGC | 0.137
18 | CCGCGCGA | 0.183
19 | GTTTTAAA | 0.131
20 | CGGCATGA | 0.313
21 | ACACTGGA | 0.0234
22 | AGGGACCG | -0.165
23 | GCCCCGGA | 0.234
24 | CTATATAA | 0.0877

Row | Sequence | PBM E-score
25 | GGATCGGA | 0.228
26 | TAGTATGA | 0.129
27 | ATGTCCGG | 0.373
28 | CCCGGCCG | 0.371
29 | ATCGGCAA | 0.246
30 | CCTCGGCA | 0.367
31 | CCCCGGAG | 0.135
32 | CCTTCGGA | 0.327
33 | CCGTCAAA | 0.0576
34 | GTGACATA | 0.121
35 | ATACTCCC | 0.059
36 | AATTCGGT | 0.301
37 | GATGGACA | 0.183
38 | ATGGCCCG | -0.0155
39 | CCGAAATA | 0.34
40 | ATACGAAT | 0.0699
41 | GCGATCAC | -0.19
42 | ACCGAGAC | 0.0458
43 | CTCTTATA | 0.145
44 | AGGGAACC | -0.101
45 | TATATCGA | 0.161
46 | CCTCGCCC | -0.125
47 | GTTGGTTA | -0.0114
48 | CTAGCAGC | -0.0845

Row | Sequence | PBM E-score
49 | AAACCGGA | 0.306
50 | GGGCAGGA | -0.269
51 | AATATATA | 0.267
52 | AACATTCG | 0.00818
53 | CAGTGTGA | 0.0148
54 | CATCCGTA | 0.206
55 | CTTCGGGA | 0.171
56 | GCGCCGCA | 0.166
57 | CTTCCGAA | 0.39
58 | GCAATAGA | -0.0314
59 | AGGCTTAC | -0.0812
60 | GAACGCGC | 0.163
61 | ATTTGTGA | 0.0908
62 | CAGCCGTA | 0.142
63 | GGGCCGGA | 0.244
64 | ATTCCGTC | 0.149
65 | ATGCCGGA | 0.36
66 | TCCCGAAA | 0.196
67 | GTAAAGAC | 0.0705
68 | AGGTTAAC | -0.037
69 | ACCGGAAT | 0.233
70 | AGATCGGA | 0.34
71 | CTTGCCGA | 0.22
72 | AACTCGGC | 0.273

Row | Sequence | PBM E-score
73 | TTAGGAAA | 0.146
74 | CCGGAAAG | 0.312
75 | AGAATTGC | -0.134
76 | ACATTAAA | 0.0822
77 | ACCCTAAC | -0.0425
78 | AATTAATT | 0.0189
79 | CGGGTATA | 0.196
80 | CCGAACAG | 0.216
81 | TATCGGCA | 0.213
82 | AAGCAGAC | -0.195
83 | GCGGCTGA | -0.0974
84 | ACGGCCGA | 0.355
85 | ACGAAAAG | 0.187
86 | ACGGAAAG | 0.231
87 | AATGGCCC | -0.247
88 | CGCCGAAA | 0.293
89 | CTTCCGGA | 0.402
90 | ACATCCGT | 0.167
91 | CCGAAAAC | 0.243
92 | CACTCGGG | 0.0303
93 | CGTCCGGA | 0.323
94 | CTCCAAGC | -0.181
